Data as given in PubChem BioAssay AID457 (Sanford-Burnham Center for Chemical Genomics, 2006).
In all, about 10,000 compounds went through this assay and about 20 (0.2%) were called active. How the calls were made is not given here. The list is a sample of the results.

experiment: boosters of cytokine-driven VCAM-1 levels – imaging, high-content imaging, pooled HUVEC, TNFa stimulus (AID 457); settings: TNFa-induced VCAM-1 immunofluorescence imaging;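 compounds tested at 5 µM in the well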;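 on augmentation: cells exposed to compound for 24 hours before fixing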

augmentation, inactive:
CC(C)Oc1cc2oc(=O)c3c(c2cc1Cl)CCC3
O=C(CSc1nc2ccccc2s1)N1CCN(C(=O)c2ccco2)CC1
CCOc1ccccc1N1CCN(S(=O)(=O)c2cccc3nsnc23)CC1
Cn1c(=O)c2c(nc(NCc3ccccc3)n2CCCc2ccccc2)n(C)c1=O
CCOC(=O)c1[nH]c(CSc2nnc(-c3ccc(OC)cc3)o2)c(C(=O)OCC)c1C
O=C(Nc1cnn(C23CC4CC(CC(C4)C2)C3)c1)c1cnn2c(C(F)(F)F)cc(-c3ccco3)nc12
Cc1noc(C)c1CSc1ccccc1C(=O)N1CCN(c2ccccc2)CC1
CCn1cc(C2=NCC(C)O2)c2ccccc21 (centres undefined)
CCC(=O)N1CCc2cc(Br)cc(S(=O)(=O)C3(C(=O)OC)CC3)c21
COc1ccc(Cl)cc1NC(=O)CCN1CCN(c2ccccc2C)CC1
COC(=O)c1ccc2ncccc2c1
Cc1cccc(C2CC(c3ccccc3)Nc3nc(N)nn32)c1 (centres undefined)
O=C(NCCCN1CCCC1=O)c1cncc(Br)c1
Cc1ccccc1-c1noc(N)c1C#N
COc1ccccc1-c1nnc(SCC(=O)NC2CCCCC2)o1
O=C(CSc1nnnn1-c1ccccc1Cl)Nc1ccc2c(c1)OCCO2
O=C(CCNC(=O)c1ccc(Br)o1)NC1CCCC1
N#Cc1cnn(Cc2ccc(Cl)cc2)c1N
COc1ccc(N2CCN(C(=O)CSc3ccccc3)CC2)cc1
Cc1csc(NC(=O)c2cccc(S(=O)(=O)N3CCCCC3)c2)n1
COCc1[nH]nc2c1C(c1cc(OC)c(O)c(OC)c1)C(C#N)=C(N)O2 (centres undefined)
Cc1cc(NC(=O)CCC(=O)N(c2cccnc2)C(C(=O)NC2CCCC2)c2ccccc2F)no1 (centres undefined)
CN(C)c1ccc(CNn2cnnc2)cc1
O=C(NC1CC2CCC1C2)c1ccc(CN2CCOCC2)cc1 (centres undefined)
CCOc1ccc2nc(NC(=O)CSc3nc4ccccc4c(=O)n3Cc3ccco3)sc2c1
c1ccc(-n2ncc3c(N4CCCCC4)ncnc32)cc1
CCOc1ccccc1C(=O)NCC(=O)OCC(=O)N1C(C)CCCC1C (centres undefined)
Cc1nc2oc3c(NCc4ccccn4)ncnc3c2c2c1COC(C)(C)C2
O=C(c1ccc(NS(=O)(=O)c2cccs2)cc1)N1CCCCC1
COCCNC(=O)c1ccc2c(c1)nc(C)n2-c1cccc(F)c1
O=C(c1ccc(Cl)cc1)N(Cc1cccs1)C1CCS(=O)(=O)C1 (centres undefined)
CN(C(=O)c1c(Cl)nc2sccn12)C1CCCCC1
O=C(COC(=O)C1=COCCO1)Nc1ccccc1Oc1ccccc1
O=C(CN1C(=O)CSC1=O)Nc1ccc(N2CCOCC2)cc1
CCN(CC)CCN1C(=O)C(=O)/C(=C(/O)c2c(C)[nH]c(C(=O)OC)c2C)C1c1ccco1 (centres undefined)
CCNC(=O)N(C)c1nncnc1C(=O)NC
Cc1noc(C)c1S(=O)(=O)N1CCC(C(=O)N2CCN(Cc3ccc4c(c3)OCO4)CC2)CC1
O=C(CSc1nnc(-c2ccncc2)n1-c1ccc(F)cc1)NC(=O)NCc1ccco1
COc1ccc(S(=O)(=O)NC(CC(=O)NCc2ccco2)c2ccco2)cc1 (centres undefined)
COc1ccc2nc(NC(=O)C3CCCN(S(=O)(=O)c4cccc5nsnc45)C3)sc2c1 (centres undefined)
COC(=O)C(CCCCNC(=O)OCc1ccccc1)NC(=O)CN (centres undefined)
CCCCC(CC)Cn1c2nc3ccccc3nc2c2c(=N)oc(C)nc21 (centres undefined)
O=C(CCCN1C(=O)c2ccccc2C1=O)NCc1cccnc1
CCN(CC)S(=O)(=O)c1cccc(-c2nnc(SCC(N)=O)n2CCc2ccccc2)c1
CCc1c(C(=O)Nc2cc(C)ccc2OC)[nH]c(C)c1C(C)=O
COC(=O)c1ccc(-c2nn(C)c(=O)c3ccccc23)cc1
Cc1cc2ncn(S(=O)(=O)c3ccc(S(=O)(=O)N4CCOCC4)cc3)c2cc1C
Cc1ccccc1NC(=O)CN1CCC(NC(=O)Nc2ccccc2)CC1
O=C(Nc1ccc(O)cc1)C1CCCN1S(=O)(=O)c1ccc(F)cc1 (centres undefined)
O=c1c2ccccc2cnn1-c1nc2ccccc2s1
CCc1nnc(NC(=O)CSc2nc3ccccc3s2)s1
Cc1cccc(C(=O)N(C)c2nnc(-c3ccncc3)s2)c1
CCOC(=O)CC1(CC(=O)OCC)NC(=O)c2c(C)sc(C(=O)OCC)c2N1
CCSc1nc(-c2ccc(OC)cc2)ccc1C#N
COC(=O)c1ccccc1NC(=O)c1cc(-c2ccc(OC)c(OC)c2)on1
Cc1cccc(N(CC(=O)Nc2ccc(CC#N)cc2)S(C)(=O)=O)c1
COc1ccc(CN(C(=O)c2oc3ccccc3c2C)C2CCS(=O)(=O)C2)cc1 (centres undefined)
Cn1c(=O)c2ncn(CC(=O)NCCOc3ccc(C(C)(C)C)cc3)c2n(C)c1=O
CSc1nc2ccc(S(=O)(=O)N3CCOCC3)cc2s1
Cn1c(Cc2cccs2)nnc1SCC(=O)N1CCc2ccccc21
O=S(=O)(c1cccc(S(=O)(=O)N2CCC(N3CCCCC3)CC2)c1)N1CCOCC1
Cc1ccccc1CS(=O)(=O)Cc1ccc(C(=O)NCCCN2CCOCC2)o1
COc1cccc(-c2noc(CCC(=O)NC3CCCCC3)n2)c1
CCOC(=O)CSC1=Nc2ccccc2C2=NC(CC(=O)NCc3ccc(OC)cc3)C(=O)N12 (centres undefined)
Cc1cc(NC(=O)C23CCC(C)(c4nc5cc(Cl)c(Cl)cc5nc42)C3(C)C)no1 (centres undefined)
Cc1ccc(/C(O)=C2\C(=O)C(=O)N(CCCN(C)C)C2c2ccccn2)cc1 (centres undefined)
O=C(OCc1ccc2c(c1)OCO2)c1ccc(S(=O)(=O)N2CCCCC2)cc1
CCN(CC)S(=O)(=O)c1ccc(S(=O)(=O)N(Cc2ccccn2)Cc2ccco2)cc1
O=C(COc1ccc(S(=O)(=O)NC2CCCCC2)cc1)NCc1ccccn1
CCCCOc1ccc(N(CC(=O)NC2CCCC2)C(=O)CCC(=O)Nc2ccccn2)cc1
CS(=O)(=O)Nc1ccc(C(=O)NCc2ccco2)cc1
CCN(Cc1nc2cc(OC)c(OC)cc2c(=O)[nH]1)C(=O)c1ccc(S(=O)(=O)N(C)C)cc1
O=C(CP(=O)(c1ccccc1)c1ccccc1)N1CCCCC1
Cc1cnc(C(=O)Nc2ccc(N3CCN(C(=O)OC(C)(C)C)CC3)cc2)cn1 14.8%
COc1cccc(N2CCN(CC(=O)Nc3nnc(-c4ccccc4)s3)CC2)c1
Oc1ccc(N2CCN(C(c3ccncc3)c3nnnn3C3CCCC3)CC2)cc1 (centres undefined)
C1CCC2=NCCCN2CC1
CCOc1ccc(N(CC(=O)Nc2ccc(F)c(F)c2)S(=O)(=O)c2c(C)noc2C)cc1
COc1cc(Cl)c(C)cc1NC(=O)COC(=O)c1cnc(C)cn1
O=C(CC1CCCCC1)NCc1ccccn1
COc1ccccc1CNS(=O)(=O)c1ccc(NC(C)=O)cc1
COc1ccc(S(=O)(=O)NC2CCCCC2)c(C)c1C
Cc1nc2ccc(S(=O)(=O)NCC(=O)N3CCc4ccccc4C3)cc2s1
CCOc1ccccc1Nc1nc2ccccc2[nH]1
Cc1ccc2nc(-c3ccc4c(c3)OCCO4)cc(C(=O)O)c2c1
COc1ccc(C(=O)NCCc2nnc(SCc3nc4ccccc4c(=O)[nH]3)n2C)cc1
Cc1cc(NC(=O)c2cc3ccccc3o2)cc(C)c1OCC(=O)N1CCOCC1
Cc1c(C(=O)OCC(C)C)[nH]c2c1C(=O)CC(c1ccco1)C2 (centres undefined)
CC(NC(=O)c1ccc(F)cc1)C(c1cccs1)N1CCN(C)CC1 (centres undefined)
C=CCN1C(=O)C2(C(C#N)=C(N)Oc3n[nH]c(CCC)c32)c2ccccc21 (centres undefined)
CCOC(=O)c1c(NC(=O)OC)sc(C(=O)N(C)C)c1C
COc1ccc(N(C)C(=O)CCS(=O)(=O)c2cccc3nonc23)cc1
COc1ccc(CCNC(=O)CCN2C(=O)C3CC=CCC3C2=O)cc1OC (centres undefined)
O=C(Nc1ccccc1)c1cnc2n(c1=O)CCS2
C=CCn1cnc2c(NCc3ccccc3)ncnc21
Cc1cc(C)n(S(=O)(=O)c2cc(C(=O)O)c(Cl)cc2Cl)n1
CCOC(=O)C1=C(CN2CCOCC2)NC(=O)NC1c1cc(C)ccc1C (centres undefined)
O=C(O)CC(NC(=O)c1ccccc1NC(=O)c1ccccc1)C(=O)O (centres undefined)
COc1ccc2cc(CN(CCO)C(=O)c3ccc(Br)cc3)c(=O)[nH]c2c1
COc1cc(OC)cc(-c2nnc(SCC(=O)Nc3cc(C)on3)o2)c1
Cc1ccc(C(=O)OCC(=O)Nc2ccc3c(c2)OCO3)o1
Cc1cc2ccccc2c(=O)n1CC(=O)N(C)c1ccc(F)cc1
CC(Oc1ccccc1)C(=O)Nc1ccc(S(=O)(=O)NCC2CCCO2)cc1 (centres undefined)
Cn1c(NC(=O)c2cccc(Cn3cc(Cl)cn3)c2)nc2ccccc21
Cc1cc2c(s1)c1cnn(CC(=O)NCCc3ccccc3)c(=O)c1n2C
COc1ccc2c(c1)CCc1c(C(=O)N3CC4(C)CC3CC(C)(C)C4)noc1-2 (centres undefined)
O=C(Cn1ccc2ccccc2c1=O)NCCC(=O)N1CCN(C(=O)c2ccco2)CC1
CCN(CC)C1CCCCC1NS(=O)(=O)c1ccc(Cl)cc1 (centres undefined)
Cn1c(=O)cc(OCC(=O)N2CCN(c3cccc(C(F)(F)F)c3)CC2)c2ccccc21
